# Screens deposited in PubChem BioAssay by National Center for Advancing Translational Sciences (NCATS).
# Rows were chosen to be rich in hits. Some 7.8% of all compounds tested hit in one or more screens of this group.
# Vaccinia mCherry – qHTS for Stage-Specific Inhibitors of Vaccinia Orthopoxvirus: mCherry Reporter Primary qHTS | 310,000 compounds, 0.63% hits | Potency, µM (highest dose often 36.5 µM), for the others: top-dose activity change, negative = inhibition, usual class: inhibitors | Vaccinia virus mCherry reporter infection, fluorescence | AID 720579, 2013; calls by dose curve; tested in A549 cells; note: potency is the fitted concentration of half-maximal effect; nearly all actives have a fitted effect of over 35% in size
# LASV entry inh – qHTS for Inhibitors of binding or entry into cells for Lassa Virus; Potency, µM (top dose mostly 37.9 µM), for the others: at the top dose activity change, negative = inhibition, actives largely listed as inhibitors; AID 540256, 2011; Lassa virus pseudotype entry inhibition, cell reporter; 300,000 compounds, 1.2% hits; calls by dose curve; tested in HEK293 cells; note: potency is the fitted concentration of half-maximal effect; nearly all actives have a fitted effect of over 50% in size
# MARV entry inh – qHTS for inhibitors of binding or entry into cells for Marburg Virus; 300,000 compounds, 1.8% hits; Potency, µM (series often up to 37.8 µM), for the others: at the highest dose activity change, negative = inhibition, hits mostly inhibitors; AID 540276, 2011; Marburg virus pseudotyped entry inhibition, cell reporter; calls by dose curve; tested in HEK293 cells; note: potency is the fitted concentration of half-maximal effect
# HCMV antiviral – qHTS Assay for inhibitors of the human cytomegalovirus (HCMV); AID 1259415, 2018; 410,000 compounds, 4.5% hits; activity change, negative = inhibition, % at 57.5 µM; HFF cells, HCMV-luciferase reporter, 72 h; active compounds read low; in the data active = activity change below about -60%; inconclusive = no clear call, values can overlap the other calls; inactive = above about -39%
#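 Luciferase read-out from HCMV-luciferase-infected HFFs (MOI 1 PFU/cell) 72 h post infection at 37C; compounds added after 16 h cell attachment; activity normalized between buffer-only basal and Salinomycin (10uM) inhibitor controls.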
# HCV inhibitor – qHTS Assay for Inhibitors of Hepatitis C Virus (HCV) | 340,000 compounds, 3.4% hits | Huh7.5.1 HCVcc-Cre infection, luciferase reporter, 44 h | Potency, µM (top dose mostly 41.8 µM), for the others: top-dose activity change, negative = inhibition, most hits filed as inhibitors; active = well fitted inhibition curve with a large enough effect; inconclusive = small, poorly fitted or top-dose-only effect, or another doubt; inactive = no such curve, though single readings can be large or run the other way; note: potency is the fitted concentration of half-maximal effect
#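 1,000 cells/well; 4 h culture; + compound; + HCVcc-Cre (~0.5 moi); 44 h; luciferase substrate, RT 15 min; read 15 sec.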
# Vaccinia Venus – qHTS for Stage-Specific Inhibitors of Vaccinia Orthopoxvirus: Venus Reporter Primary qHTS; Vaccinia virus Venus reporter expression, fluorescence; Potency, µM (titrated, usually from 36.5 µM), for inactives: at the highest dose activity change, negative = inhibition, actives largely listed as inhibitors; 330,000 compounds, 0.46% hits; AID 720580, 2013; calls by dose curve; tested in A549 cells; note: potency is the fitted concentration of half-maximal effect; nearly all actives have a fitted effect of over 30% in size
# Numbers without * were called inactive; i = inactive; ? = inconclusive; / = no result given; + = active, no number; ! = not active in a repeat; [ ] = another dose, or the depositor's remark. % is set by controls: 0 for no effect and ±100 for the full control effect.
SMILES,Vaccinia mCherry,LASV entry inh,MARV entry inh,HCMV antiviral,HCV inhibitor,Vaccinia Venus
COc1ccc(C(=O)Nn2c(SCc3cccc([N+](=O)[O-])c3)nc3ccccc3c2=O)cc1,i,3.3µM*,8.9µM*,-70*,?,-4%
CCN(CC)S(=O)(=O)c1cc(NC(=O)C2CCN(c3ncnc4sc(C)c(C)c34)CC2)ccc1Cl,?,?,3.5µM*,-82*,6.3µM*,?
CC1CCN(c2nnc(-c3cccs3)c3ccccc23)CC1,/,/,0%,-66*,?,/
COc1ccc(C(=O)NC(=S)Nc2ccccc2N2CCOCC2)cc1Br,0%,?,?,-11,16µM*,-8%
CCN(CCNC(=O)C1CCN(Cc2nc(-c3cccc(Cl)c3)oc2C)CC1)c1ccccc1,14µM*,?,?,84,?,11µM*
C/C(=N\Nc1nc(C)cc(-c2ccccc2)n1)c1cccc(N)c1,/,/,/,-34,6.3µM*,/
CC(CCC(=O)OC[C@H]1O[C@H](C#Cc2ccccc2)C=C[C@H]1Oc1ccc(C)cc1)=NO[C@H](C)c1cn([C@H](CO)Cc2ccccc2)nn1,/,-6%[14.3 µM],?,/,/,/
Cc1ccc(N2C(=O)N(Cc3cccc(Cl)c3)c3ccccc3S2(=O)=O)cc1,-16%,-27%[46.1 µM],/,?,/,-16%
Cc1ccc(-c2nnc(SCC(=O)NC3CCCC3)nc2-c2ccc(C)cc2)cc1,-15%,-2%[46.1 µM],/,-9,/,-17%
Cc1c(Cl)cccc1NC(=S)NC1CCN(Cc2ccccc2)CC1,?,?,16µM*,-91*,?,-29%
CN=C(NC#N)NCCSCC1N=CN=C1C (stereo not drawn),/,/,7%,/,/,/
CC(=O)N1CCc2cc(S(=O)(=O)N3CCc4ccccc43)ccc21,-19%,?,?,-68*,?,?
N#CC1=C(SCC(=O)c2ccc(Br)cc2)NC2=C(C(=O)CCC2)[C@H]1c1ccco1,/,/,8.9µM*,/,/,/
Cn1c(CSc2nc3ccccc3n2C)nc2ccccc21,/,11%,?,-17,9%,/
COc1ccccc1C(=O)NC(=O)CSc1nncn1C,-9%,20%,1%,-11,9%,0%
CCN(CC)C(=O)Cn1cc(S(=O)(=O)CC(=O)Nc2ccc(C(N)=O)cc2)c2ccccc21,/,/,/,-19,0.56µM*,/
c1cnc(N2CCN(c3ncnc4c3oc3ccccc34)CC2)nc1,/,/,-7%,/,/,/
COc1ccc(COC(=O)N/N=C2\C[C@@H](O)[C@@H](O)[C@@H]3[C@@H]4C(=O)N(Cc5ccc6c(c5)OCO6)C(=O)[C@@H]4CC[C@@H]23)cc1,/,/,4%[14.2 µM],/,/,/
COc1ccc(OC)c(CCNC(=O)Cn2nc(C)n3c(cc4sccc43)c2=O)c1,5%,/,-2%[46.1 µM],0,/,-10%
COc1ccc(CCNC(=O)c2nn(-c3ccc(C)cc3)c(=O)c3c2c2ccccc2n3C)cc1OC,2%,1%[46.1 µM],?,11,/,4%
CC(C)Cn1c(=O)c2sccc2n2c(CCCC(=O)NCc3ccccc3Cl)nnc12,-9%,9%[46.1 µM],/,29,/,0%
CCN1C(Nc2ccccc2)=NC[C@@H]1Cc1ccccc1,-2%,/,/,-10,0%,-9%
CCN(CC)CC1CN(N=Cc2ccc([N+](=O)[O-])o2)C(=O)O1 (stereo not drawn),?,-4%[46.1 µM],-4%[46.1 µM],-39,?,16µM*
CC1C/C(=C/c2ccccn2)C(=O)/C(=C/c2ccccn2)C1 (stereo not drawn),?,4µM*,?,/,2.2µM*,?
CC[C@]12c3[nH]c4ccc(OC)cc4c3CCN1C(=O)C(CC(=O)NCC13CC4CC(CC(C4)C1)C3)C[C@@H]2C(=O)N1CCN(C(=O)c2ccco2)CC1 (stereo partly drawn),-7%,/,-1%,/,0%,0%
SMILES,Vaccinia mCherry,LASV entry inh,MARV entry inh,HCMV antiviral,HCV inhibitor,Vaccinia Venus
COc1ccc(CCNc2ccc(C(CC(N)=O)NC(=O)Cc3cccc4ccccc34)cc2[N+](=O)[O-])cc1 (stereo not drawn),?,/,/,-2,21%,13µM*
Cn1c(=O)c2cc(NC(=O)NCCc3cccs3)ccc2n1Cc1ccccc1,1%,/,/,-77*,/,1%
CC(=O)NC1=NN(C(C)=O)C2(CCCCC2)S1,-11%,3%,-4%,53,2.8µM*,-10%
CCc1ccc(NC(=O)Cn2cc(S(=O)(=O)c3ccc(F)cc3)c(=O)c3cc(OC)ccc32)cc1,?,-5%[46.1 µM],-29%[46.1 µM],-7,/,-20%
C#CCOCCOCCOCCNc1nc(N2CCN(C(=O)CCCCCCCCCCNC(=O)[C@H](CCCCN)n3cc(CCCC(=O)O)nn3)CC2)nc(N2CCN(C(=O)CCCCCCCCCCNC(=O)[C@@H]([C@H](C)O)n3cc(C)nn3)CC2)n1,-11%,/,/,/,-3%,-8%
FC(F)(F)c1nc(N2CCCC2)ncc1-c1nnnn1-c1ccccc1,/,-1%,-16%,-72*,11µM*,/
COC(=O)c1cc2c(cc1NC(=O)c1c(C)nn(-c3ccc(C)cc3)c1-n1cccc1)OCO2,-18%,-11%[46.1 µM],/,55,/,-16%
CCOC(=O)c1cc(S(=O)(=O)N2CCN(c3cc(C)ccc3C)CC2)[nH]n1,-11%,-5%[46.1 µM],/,12,/,-8%
COc1ccccc1N1CCN(CCCNC(=O)c2cnn(-c3ccccc3)c2C2CCN(C(=O)OC(C)(C)C)CC2)CC1,-26%,?,/,?,/,-27%
Cc1[nH]n2c(=O)cc(C(C)C)nc2c1-c1ccccc1,-7%,-11%,?,42,-23%,-20%
COc1ccc(CC(=O)NCc2ccc3c(c2)CCN3C(=O)c2cccc(C)c2)cc1,-11%,?,/,-14,/,-12%
COc1ccc2[nH]cc(CCNC(=O)Cc3c(F)cccc3Cl)c2c1,-5%,-15%,-2%,-16,?,-12%
COC(=O)[C@@H]1CC[C@H](C)[C@@H](c2ccc(C)cc2)N1C(=O)c1ccc(C=NO[C@@H](C)c2cc(-c3c(C)cc(C)cc3C)no2)cc1,/,/,6%[14.2 µM],/,/,/
Fc1ccc(-c2cc(-c3ccccc3)nc(-n3cccn3)n2)cc1,-19%,-12%[46.1 µM],?,-61*,?,-28%
COc1ccc(C(=O)N2CC(=O)Nc3ccc(C)cc3C2c2ccc(F)cc2)c(OC)c1 (stereo not drawn),-17%,-19%[46.1 µM],-3%[46.1 µM],22,/,-3%
C[C@H](O)[C@@H]1C(=O)N2CCc3c([nH]c4ccccc34)[C@@H]2C[C@@H]1N(C)C(=O)Nc1cc(Cl)cc(Cl)c1,13µM*,/,/,-6,/,?
COc1ccc(-c2cc(-c3cccs3)c(C#N)c(SCC(=O)NCc3ccccc3OC)n2)cc1,-5%,?,?,-61*,?,8%
Cc1ccc(CNC(=O)c2c[nH]c3ccc(S(=O)(=O)Nc4ccc(C(C)C)cc4)cc3c2=O)cc1,-6%,?,/,0,/,-11%
CCOC(=O)N1CCc2c(sc(NCc3ccc(OC)c(Br)c3)c2C(=O)Nc2cc(OC)ccc2OC)C1,-5%,-16%[46.1 µM],/,-23,/,-13%
CCCc1nn2c(=O)cc(COC(=O)c3ccco3)nc2s1,-14%,-1%[46.1 µM],/,15,/,-2%
CC1Sc2ccc(S(=O)(=O)NCCc3ccccc3)cc2NC1=O (stereo not drawn),/,/,/,+,-10%,/
COc1ccc(CCC(=O)N2CCN(c3cccc(C)c3C)CC2)cc1,-12%,/,20%[46.1 µM],-80*,-26%,-11%
COC(=O)c1cc(=O)c2c(C)nc(C(Cl)(Cl)Cl)nc2[nH]1,-8%,-1%,28%[46.1 µM],-100*,8%,-21%
C(=N\N1CCN(c2ccccn2)CC1)/c1ccccn1,-13%,-3%,27%,-30,17%,-5%
Nc1cc(=O)[nH]c(=O)n1CCCc1ccccc1,-5%,-6%[46.1 µM],-2%[46.1 µM],-73*,1%,-9%
